{"source": "ChEMBL document CHEMBL1961873", "about": "“Compounds: GSK PKIS; Assays: Nanosyn kinase panel” (2012)", "key": {"[1]": {"target": "Sphingosine kinase 1 (Homo sapiens) (UniProt Q9NYA1)", "sequence (Q9NYA1 whole entry)": "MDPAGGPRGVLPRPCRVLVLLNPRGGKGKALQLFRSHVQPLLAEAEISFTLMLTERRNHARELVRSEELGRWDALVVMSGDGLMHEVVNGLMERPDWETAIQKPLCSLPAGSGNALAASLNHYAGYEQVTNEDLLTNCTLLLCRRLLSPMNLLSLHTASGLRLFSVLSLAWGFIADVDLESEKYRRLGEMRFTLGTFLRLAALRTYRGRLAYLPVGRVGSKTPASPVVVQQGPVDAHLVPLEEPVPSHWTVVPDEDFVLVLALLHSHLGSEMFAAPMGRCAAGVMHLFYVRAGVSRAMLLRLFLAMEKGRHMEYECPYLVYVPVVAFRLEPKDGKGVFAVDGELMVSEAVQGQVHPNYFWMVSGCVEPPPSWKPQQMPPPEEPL", "conditions": "at 1 µM"}, "[2]": {"target": "T1, Sphingosine kinase 2 (Homo sapiens) (UniProt Q9NRA0)", "T1 sequence (whole entry)": "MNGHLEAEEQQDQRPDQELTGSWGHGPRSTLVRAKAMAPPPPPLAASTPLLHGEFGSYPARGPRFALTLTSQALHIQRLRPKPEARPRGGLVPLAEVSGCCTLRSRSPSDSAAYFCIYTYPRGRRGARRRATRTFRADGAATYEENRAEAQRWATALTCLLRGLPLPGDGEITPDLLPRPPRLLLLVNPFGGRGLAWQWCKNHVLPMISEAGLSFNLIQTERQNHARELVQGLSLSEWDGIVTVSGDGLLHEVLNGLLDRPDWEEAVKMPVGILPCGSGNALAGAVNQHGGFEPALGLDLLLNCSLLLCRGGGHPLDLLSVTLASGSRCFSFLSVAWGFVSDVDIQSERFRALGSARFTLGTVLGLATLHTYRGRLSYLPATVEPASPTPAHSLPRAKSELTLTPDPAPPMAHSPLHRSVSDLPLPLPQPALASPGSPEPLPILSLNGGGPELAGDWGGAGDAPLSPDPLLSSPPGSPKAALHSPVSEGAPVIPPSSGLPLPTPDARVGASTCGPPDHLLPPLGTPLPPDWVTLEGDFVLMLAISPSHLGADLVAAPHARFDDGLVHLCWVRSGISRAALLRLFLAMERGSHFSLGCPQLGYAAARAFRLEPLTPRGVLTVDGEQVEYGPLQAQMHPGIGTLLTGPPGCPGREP", "conditions": "at 0.1 µM"}, "[3]": {"target": "T1, Sphingosine kinase 2 (Homo sapiens)", "conditions": "at 1 µM"}, "[4]": {"target": "Casein kinase II subunit alpha (Homo sapiens) (UniProt P68400)", "sequence (P68400 whole entry, looked up)": "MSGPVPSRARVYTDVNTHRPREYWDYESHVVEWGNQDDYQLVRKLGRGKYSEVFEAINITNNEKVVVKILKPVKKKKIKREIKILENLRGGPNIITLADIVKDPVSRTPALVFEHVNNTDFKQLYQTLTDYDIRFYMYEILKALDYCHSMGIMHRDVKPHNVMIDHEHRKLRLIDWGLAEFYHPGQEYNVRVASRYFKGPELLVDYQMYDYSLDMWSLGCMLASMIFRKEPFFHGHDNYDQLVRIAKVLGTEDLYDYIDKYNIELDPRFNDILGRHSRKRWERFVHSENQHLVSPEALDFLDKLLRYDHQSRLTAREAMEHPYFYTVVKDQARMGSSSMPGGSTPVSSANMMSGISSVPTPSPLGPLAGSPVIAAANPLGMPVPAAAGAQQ", "conditions": "at 0.1 µM"}, "[5]": {"target": "Casein kinase II subunit alpha (Homo sapiens) (UniProt P68400)", "conditions": "at 1 µM"}, "[6]": {"target": "T2, Inhibitor of nuclear factor kappa-B kinase subunit alpha (Homo sapiens) (UniProt O15111)", "T2 sequence (whole entry)": "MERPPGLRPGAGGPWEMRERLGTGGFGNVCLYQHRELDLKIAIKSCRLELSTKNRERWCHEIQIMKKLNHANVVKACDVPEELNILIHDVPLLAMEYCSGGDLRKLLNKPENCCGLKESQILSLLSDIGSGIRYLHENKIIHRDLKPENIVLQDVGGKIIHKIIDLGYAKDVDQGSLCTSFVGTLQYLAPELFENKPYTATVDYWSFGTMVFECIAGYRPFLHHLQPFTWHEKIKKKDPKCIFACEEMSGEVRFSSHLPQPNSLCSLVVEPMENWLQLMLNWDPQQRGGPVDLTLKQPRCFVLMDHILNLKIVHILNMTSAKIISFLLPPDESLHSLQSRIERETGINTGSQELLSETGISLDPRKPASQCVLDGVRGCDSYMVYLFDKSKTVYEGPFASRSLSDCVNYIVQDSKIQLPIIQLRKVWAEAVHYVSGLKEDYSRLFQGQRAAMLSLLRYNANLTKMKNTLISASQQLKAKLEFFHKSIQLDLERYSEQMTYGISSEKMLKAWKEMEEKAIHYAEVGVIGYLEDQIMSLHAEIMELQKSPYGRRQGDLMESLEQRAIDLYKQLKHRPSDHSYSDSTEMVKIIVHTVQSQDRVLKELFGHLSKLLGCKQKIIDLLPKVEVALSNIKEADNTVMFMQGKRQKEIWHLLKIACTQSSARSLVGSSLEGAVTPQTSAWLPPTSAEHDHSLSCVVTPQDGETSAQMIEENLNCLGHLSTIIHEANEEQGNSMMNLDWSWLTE", "conditions": "at 0.1 µM"}, "[7]": {"target": "T2, Inhibitor of nuclear factor kappa-B kinase subunit alpha (Homo sapiens)", "conditions": "at 1 µM"}, "[8]": {"target": "T3, Inhibitor of nuclear factor kappa-B kinase subunit beta (Homo sapiens) (UniProt O14920)", "T3 sequence (whole entry)": "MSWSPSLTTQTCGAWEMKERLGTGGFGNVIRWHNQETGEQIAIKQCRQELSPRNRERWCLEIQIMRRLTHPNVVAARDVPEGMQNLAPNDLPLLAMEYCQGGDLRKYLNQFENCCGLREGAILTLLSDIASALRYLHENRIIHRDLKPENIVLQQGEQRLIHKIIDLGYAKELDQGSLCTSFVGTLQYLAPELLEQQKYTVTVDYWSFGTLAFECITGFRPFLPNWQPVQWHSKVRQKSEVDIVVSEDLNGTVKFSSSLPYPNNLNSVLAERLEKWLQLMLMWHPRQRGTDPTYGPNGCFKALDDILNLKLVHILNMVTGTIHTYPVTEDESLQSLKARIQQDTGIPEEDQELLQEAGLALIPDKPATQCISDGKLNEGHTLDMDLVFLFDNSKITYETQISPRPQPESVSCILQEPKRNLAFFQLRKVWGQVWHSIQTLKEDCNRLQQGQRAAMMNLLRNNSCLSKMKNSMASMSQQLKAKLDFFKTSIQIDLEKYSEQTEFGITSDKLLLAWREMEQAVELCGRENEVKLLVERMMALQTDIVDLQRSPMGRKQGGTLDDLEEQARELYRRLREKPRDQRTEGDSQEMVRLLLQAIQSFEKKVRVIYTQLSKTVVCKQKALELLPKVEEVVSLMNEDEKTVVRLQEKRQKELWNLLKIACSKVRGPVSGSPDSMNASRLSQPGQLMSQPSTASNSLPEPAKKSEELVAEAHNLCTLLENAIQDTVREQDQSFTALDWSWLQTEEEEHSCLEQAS", "conditions": "at 0.1 µM"}, "[9]": {"target": "T3, Inhibitor of nuclear factor kappa-B kinase subunit beta (Homo sapiens)", "conditions": "at 1 µM"}, "[10]": {"target": "T4, Inhibitor of nuclear factor kappa-B kinase subunit epsilon (Homo sapiens) (UniProt Q14164)", "T4 sequence (whole entry)": "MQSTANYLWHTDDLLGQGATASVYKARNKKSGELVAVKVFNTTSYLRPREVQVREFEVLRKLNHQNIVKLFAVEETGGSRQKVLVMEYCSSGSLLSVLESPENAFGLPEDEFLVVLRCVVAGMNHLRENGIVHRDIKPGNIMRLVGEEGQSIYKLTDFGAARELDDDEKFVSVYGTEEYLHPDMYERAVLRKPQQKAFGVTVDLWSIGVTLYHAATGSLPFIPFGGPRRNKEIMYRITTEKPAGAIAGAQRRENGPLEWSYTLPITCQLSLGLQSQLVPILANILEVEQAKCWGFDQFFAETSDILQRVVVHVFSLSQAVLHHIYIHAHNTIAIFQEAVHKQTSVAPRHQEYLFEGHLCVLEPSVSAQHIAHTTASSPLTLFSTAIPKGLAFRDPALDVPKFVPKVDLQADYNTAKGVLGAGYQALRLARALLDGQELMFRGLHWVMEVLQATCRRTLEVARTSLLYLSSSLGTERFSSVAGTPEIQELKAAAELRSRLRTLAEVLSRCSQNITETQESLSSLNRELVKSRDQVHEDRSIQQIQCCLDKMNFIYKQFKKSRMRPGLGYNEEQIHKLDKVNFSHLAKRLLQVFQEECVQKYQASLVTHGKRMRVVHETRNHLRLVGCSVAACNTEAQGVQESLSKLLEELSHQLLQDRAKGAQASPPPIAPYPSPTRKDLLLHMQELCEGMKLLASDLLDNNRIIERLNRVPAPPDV", "conditions": "at 0.1 µM"}}, "data": [{"smiles": "COc1cc(N2CCN(C(C)C)CC2)ccc1Nc1nc(Nc2cccc3ncccc23)c2cc[nH]c2n1", "values": [{"measurement": "inhibition", "setting": "[1]", "result": -2, "unit": "%"}, {"measurement": "inhibition", "setting": "[2]", "result": 0, "unit": "%"}, {"measurement": "inhibition", "setting": "[3]", "result": -0.78, "unit": "%"}, {"measurement": "inhibition", "setting": "[4]", "result": 1.04, "unit": "%"}, {"measurement": "inhibition", "setting": "[5]", "result": 1.8, "unit": "%"}, {"measurement": "inhibition", "setting": "[6]", "result": 4.1, "unit": "%"}, {"measurement": "inhibition", "setting": "[7]", "result": -3.72, "unit": "%"}, {"measurement": "inhibition", "setting": "[8]", "result": 1.05, "unit": "%"}, {"measurement": "inhibition", "setting": "[9]", "result": -2.01, "unit": "%"}, {"measurement": "inhibition", "setting": "[10]", "result": -1.3, "unit": "%"}]}]}
